Tau fibril FP – qHTS for Inhibitors of Tau Fibril Formation, Fluorescence Polarization; Potency, µM (top dose mostly 57.7 µM), inactives show at the top dose activity, negative = inhibition, actives largely listed as inhibitors; actives 0.39% (n = 280,000); Microtubule-associated protein tau (Homo sapiens), P10636; K18 P301L tau heparin fibrillization, Alexa594 FP, 6 h; also: potency is read from the fitted curve at half-maximal effect; nearly all actives have a fitted effect of over 55% in size
Target sequence (P10636 561-689 P618L limits assumed): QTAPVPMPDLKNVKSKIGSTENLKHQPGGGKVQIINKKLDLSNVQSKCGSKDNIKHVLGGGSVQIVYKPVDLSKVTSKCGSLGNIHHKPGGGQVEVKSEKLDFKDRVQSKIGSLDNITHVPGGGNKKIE
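Compound effects on tau fibrillization are measured by Alexa 594 fluorescence polarization (ex 555, em 632 nm). K18 P301L tau is used at 15 uM with 0.24 uM labeled tracer, and 20 uM heparin induces aggregation over 6 hr at 37 C.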
Sfp inh – qHTS Assay for Inhibitors of Bacillus subtilis Sfp phosphopantetheinyl transferase (PPTase); 4'-phosphopantetheinyl transferase ffp (Bacillus subtilis), Q9F4F7; Biochemical Sfp PPTase activity, qHTS; Potency, µM, for inactives: largest response in the series, negative = inhibition, usual class: inhibitors; actives 3.5% (n = 310,000); AID 1490, 2009;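 also: the enzyme is Sfp with the accession as filed and its product quenches rhodamine fluorescence; potency is read from the fitted curve at half-maximal effect; 0% = enzyme reaction without inhibitor and -100% = no enzyme wells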
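Buffer: 50 mM Hepes-Na pH 7.6, 10 mM MgCl2, 0.01% Nonidet P-40, 0.01% BSA. Enzyme 15 nM, pre-exposed to compound 15 min; substrates then added and fluorescence change tracked over 30 min.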
Tau fluor counter – Counterscreen qHTS for Inhibitors of Tau Fibril Formation, Fluorescence Polarization. tau K18 P301L Alexa594 fluorescence, heparin fibrillization. Potency, µM (highest dose often 57.7 µM), for the others: at the top dose activity change, negative = decrease. actives 0.93% (n = 280,000); also: potency is read from the fitted curve at half-maximal effect; nearly all actives have a fitted effect of over 55% in size
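Human tau K18 P301L (15 uM unlabeled, 0.24 uM Alexa 594-labeled) in 100 mM sodium acetate pH 7 with 20 uM heparin, 6 hr at 37 C. ThT 30 uM added, 1 hr ambient; Alexa 594 FP and total fluorescence read at 555/632 nm.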
Coupling enz – qHTS Assay for Inhibitors of Fructose-1,6-bisphosphate Aldolase from Giardia Lamblia: Coupling assay counterscreen; actives 0.67% (n = 290,000); activity change, negative = inhibition, % at 58.2 µM, hits read low; AID 2472, 2010; coupling enzyme system counterscreen, AmpLite Red fluorescence; in the data active = activity change below about -30%
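Counterscreen of the coupled detection system alone, without aldolase: glyceraldehyde-3-phosphate coupling enzymes plus AmpLite Red readout. Compounds at 57.5 uM final, 10 min RT preincubation, 20 min RT reaction, fluorescence 525/598 nm.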
G9a block – qHTS Assay for Inhibitors of Histone Lysine Methyltransferase G9a. G9a H3K9 monomethylation, AlphaScreen, 2 h. actives 8.8% (n = 350,000). Histone-lysine N-methyltransferase EHMT2 (Homo sapiens), Q96KQ7. AID 504332, 2011. Potency, µM (highest dose often 102 µM), inactives show top-dose activity, negative = inhibition, most hits filed as inhibitors; also: potency is read from the fitted curve at half-maximal effect; nearly all actives have a fitted effect of over 75% in size
Target sequence (Q96KQ7 913-1193 limits assumed): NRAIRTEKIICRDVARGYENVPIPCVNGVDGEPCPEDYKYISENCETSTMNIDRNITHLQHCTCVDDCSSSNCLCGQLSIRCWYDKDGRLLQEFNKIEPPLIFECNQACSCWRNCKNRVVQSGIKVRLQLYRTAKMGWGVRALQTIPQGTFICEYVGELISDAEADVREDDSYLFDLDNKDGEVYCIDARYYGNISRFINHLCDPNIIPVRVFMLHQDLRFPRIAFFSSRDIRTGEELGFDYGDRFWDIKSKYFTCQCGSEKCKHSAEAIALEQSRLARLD
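Quantitative HTS format: methyltransferase activity on a biotin-tagged H3K9 peptide is measured by AlphaScreen, using a rabbit anti-monomethyl-H3K9 antibody with streptavidin donor and anti-IgG acceptor beads. Final levels are 20 nM enzyme, 500 nM peptide, 20 uM SAM; 2 h RT.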
Tau ThT inhib – qHTS for Inhibitors of Tau Fibril Formation, Thioflavin T Binding. Microtubule-associated protein tau (Homo sapiens), P10636. recombinant tau K18 P301L, heparin-induced fibrillization, ThT fluorescence. Potency, µM (titrated, usually from 57.4 µM), without a hit: top-dose activity, negative = inhibition, most hits filed as inhibitors. actives 2.1% (n = 270,000). AID 1460, 2008; also: potency is read from the fitted curve at half-maximal effect; nearly all actives have a fitted effect of over 55% in size
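ThT emission at 510 nm, taken 1 hr after adding 30 uM dye, quantifies aggregates formed when 20 uM heparin acts on human tau K18 P301L for 6 hr at 37 C.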
* marks the source's active call; other numbers are inactive results; [ ] = remark or other dose. Hits are enriched below; roughly 11% of the tested compounds scored in any of these assays. Unless noted, calls follow the shape of the dose curve; as a rule, active = well fitted curve in the direction sought with a large enough effect; inconclusive = small, poorly fitted or top-dose-only effect, or another doubt; inactive = no such curve, though single readings can be large; an effect the other way counts as inactive or inconclusive. Unless noted, % is scaled to controls: 0 for no effect and ±100 for the full control effect.

Screening Cc1cccc(NC(=O)CSc2nnc(-c3ccco3)c(-c3ccco3)n2)c1C returned Tau fibril FP 13µM*, Sfp inh 32µM*, Tau fluor counter inconclusive, Coupling enz -15, G9a block 22%[0.501 µM] and Tau ThT inhib 7.9µM*.
`Cc1ccc(C=Nc2ccccc2C(N)=O)o1` gave Tau fibril FP 4%, Sfp inh -50%, Tau fluor counter -4%, Coupling enz -10, G9a block 33%[59 µM] and Tau ThT inhib -15%.
Screening CCOC(=O)C1CCN(C(c2ccccn2)c2c(C)[nH]c3ccccc23)CC1 (stereo unspecified) returned Tau fibril FP 6%, Sfp inh inconclusive, Tau fluor counter inconclusive, Coupling enz 3, G9a block 1.4µM* and Tau ThT inhib inconclusive.
Screening Cc1cc(=O)n(CC(=O)NCCC(C)C)c2c1c(C)nn2C returned Tau fibril FP 4%, Tau fluor counter 5%, G9a block 10%[59 µM] and Tau ThT inhib 0%.
For CC(C)[C@@H]1NC(=O)c2cc([N+](=O)[O-])cc(I)c2NCCCC[C@@H](C(=O)NC(CC(=O)O)C(N)=O)NC(=O)[C@H](CO)NC1=O (stereo partly specified) the results were Tau fibril FP 1%, Sfp inh 21%, Tau fluor counter -1%, Coupling enz 3, G9a block 45µM* and Tau ThT inhib -8%.
Screening O=C(NC1CCCCC1)c1ccc(CSc2nc3ccncc3n2Cc2ccccc2F)cc1 returned Tau fibril FP 1%, Tau fluor counter -18%, G9a block -30%[59 µM] and Tau ThT inhib -3%.
Screening O=c1c(Cc2ccc(F)cc2)c(O)ccn1CCc1ccccn1 returned Tau fibril FP -5%, Sfp inh 9%, Tau fluor counter 0%, Coupling enz -2, G9a block -22% and Tau ThT inhib -2%.
For CCC(CC)CN1C(Nc2ccccc2)=NC[C@@H]1C the results were Sfp inh 10%, Coupling enz 0 and G9a block 5%.
COc1cccc(NC(=O)Cn2c(=O)c3cccn3c3ccc(F)cc32)c1 was read as Tau fibril FP -8%, Tau fluor counter -5%, G9a block -4%[59 µM] and Tau ThT inhib 1%.
Screening Cc1ccc(-c2nnn(CC(=O)N(c3cccc(O)c3)C(C(=O)NC(C)(C)C)c3cccs3)n2)o1 (stereo unspecified) returned Tau fibril FP 8%, Sfp inh 4%, Tau fluor counter -7%, Coupling enz 3, G9a block 45µM* and Tau ThT inhib -8%.
COc1cccc(-c2cc(=O)c3cc(NC(=O)c4cccnc4)ccc3[nH]2)c1 was read as Tau fibril FP 7%[81.3 µM], Sfp inh 15%, Tau fluor counter -3%[81.3 µM], Coupling enz 4, G9a block inconclusive and Tau ThT inhib -19%[81.4 µM].
Screening Cc1c(CCO)c(=O)n(-c2ccccc2)n1S(=O)(=O)c1ccc([N+](=O)[O-])cc1 returned Tau fibril FP 5%, Sfp inh -13%, Tau fluor counter 0%, Coupling enz 3, G9a block inconclusive and Tau ThT inhib -3%.
For CC1(C)CC(=O)C(CC(=O)NC2CCCc3ccccc32)C(=O)C1 (stereo unspecified) the results were Tau fibril FP 9%, Sfp inh 9%, Tau fluor counter 2%, Coupling enz 3, G9a block 6% and Tau ThT inhib -1%.
COc1ccc(C2C(=O)N(C3CCCCCC3)CC(=O)N2Cc2ccccc2)cc1 (stereo unspecified) was read as Tau fibril FP 4%, Tau fluor counter -6%, G9a block -8%[59 µM] and Tau ThT inhib -7%.
Screening O=C1/C(=C\c2ccc(-c3ccccc3[N+](=O)[O-])o2)C(c2ccccc2)=NN1c1ccccc1 returned Tau fibril FP 10%, Sfp inh -2%, Tau fluor counter inconclusive, Coupling enz -1, G9a block 4µM* and Tau ThT inhib inconclusive.
Screening O=C(NNC(=S)NC(=O)c1ccccc1Cl)c1cccc([N+](=O)[O-])c1 returned Sfp inh 17%, Coupling enz -2 and G9a block 35µM*.
CCOC(=O)N1CCN(S(=O)(=O)c2ccc(C(=O)N(CCN(CC)CC)c3nc4c(C)cccc4s3)cc2)CC1 was read as Sfp inh -3%, Coupling enz -2 and G9a block 50µM*.
C=CCn1c(-c2ccc(OC)c(OC)c2)cs/c1=N\c1ccccn1 was read as Tau fibril FP 1%, Sfp inh 18µM*, Tau fluor counter -17%, Coupling enz -1, G9a block 3.5µM* and Tau ThT inhib inconclusive.
Screening Cc1ccc(-c2nc(N3CCN(C)CC3)c3ccccc3n2)cc1 returned Sfp inh 13%, Coupling enz 6 and G9a block inconclusive.
COc1ccccc1NC(=O)CSc1nnc(Cc2cccs2)n1C was read as G9a block -41%[59 µM].
CC1=C(C(=O)Nc2ccccc2C)C(c2cccs2)n2nc(SCc3cc(C)ccc3C)nc2N1 (stereo unspecified) was read as Tau fibril FP -3%, Tau fluor counter -11%, G9a block 2%[59 µM] and Tau ThT inhib -2%.
Screening COc1ccc(C(=O)NC2CCSc3ccccc32)cc1S(=O)(=O)N1CCOCC1 (stereo unspecified) returned G9a block 8%[0.501 µM].
`CCn1c(SCC(=O)Nc2ccc(N(C)C)cc2)nnc1C1CC1` gave Sfp inh 17%, Coupling enz 0 and G9a block 40µM*.
`C#CCSc1nnc(CSc2nc3ccccc3s2)n1-c1ccccc1` gave Tau fibril FP 0%, Sfp inh -12%, Tau fluor counter -11%, Coupling enz 1, G9a block inconclusive and Tau ThT inhib -20%.
CCCNC(=O)c1ccc(-n2c(-c3ccccc3)cc3c2CCC(C)C3)cc1 (stereo unspecified) was read as Tau fibril FP 13µM*, Tau fluor counter inconclusive, G9a block -4%[59 µM] and Tau ThT inhib -7%.
Screening Cc1cccc(N(Cc2cc3ccccc3[nH]c2=O)C(=O)c2ccco2)c1C returned Tau fibril FP 4%, Sfp inh 79µM*, Tau fluor counter -1%, Coupling enz 7, G9a block 3%[12.7 µM] and Tau ThT inhib 8%.
O=C(CNCc1ccccc1Cl)Nc1ccc2c(c1)OCCO2 was read as Tau fibril FP -5%, Sfp inh -19%, Tau fluor counter -17%, Coupling enz 3 and Tau ThT inhib -14%.
Screening Cc1cc(C(F)(F)F)nn1CC(=O)NNC(=S)Nc1ccc(F)cc1 returned Tau fibril FP -2%, Sfp inh 1%, Tau fluor counter -7%, Coupling enz 5, G9a block -10%[12.7 µM] and Tau ThT inhib -1%.
For O=C1C2C3C=CC(C4CC34)C2C(=O)N1/N=C/c1ccc(-c2ccc(Cl)cc2[N+](=O)[O-])o1 (stereo unspecified) the results were Tau fibril FP 0%, Sfp inh -27%, Tau fluor counter inconclusive, Coupling enz -20, G9a block 35µM* and Tau ThT inhib inconclusive.
